# PubChem BioAssay (NCI)
# Values joined by “and” are separate entries in the source; they are usually repeats but may differ in a detail not shown here. Equal values may be shown once. This is part of a sample that, as a whole, favours compounds with a hit. Of some 83,000 tested, about 20% had one in any assay.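 Plates (96-well) were seeded with cells, treated with compound at one concentration, and incubated for 48 hours before percent growth was determined.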 Active and inactive are the calls of the source.
# Test system: HCT-15 colon
# Assay: NCI-60 one-dose screen, 48 h (100 = growth as untreated, 0 = no growth, -100 = all killed)
# Settings: 10 µM
# Experimental: Growth inhibition of the HCT-15 human tumor cell line is measured as a screen for anti-cancer activity. Cells are grown in 96 well plates and exposed to the test compound for 48 hours. Compounds are tested at a single concentration, which is 10^-5 M for most compounds. The reported endpoint is percent growth (GI% or GIPRCNT), where numbers from 0 - 100% represent growth inhibition, and numbers from -100% - 0 represent cell death. For example, a value of 40 represents 60% growth inhibition. A value of 0 means no net growth occurred over the course of the experiment. A value of -40 indicates 40% of cells at the beginning of the experiment died by the end of the experiment. A value of -100 means all cells are dead at the end of the experiment.
# NCI-60 Human Tumor Cell Lines Screen was performed using the standard one-dose NCI protocol, which is described in more detail at https://dtp.cancer.gov/discovery_development/nci-60/default.htm.
# Compounds with GIPRCNT values below 10 were considered active. Activity score was based on GIPRCNT using the following formula: […]
# Score is 0 for GIPRCNT values of 100 or above, 50 for GIPRCNT values of 0, and 100 for GIPRCNT values of -100.
row,SMILES,growth
1,O=C(O)CCCc1ccc(N(CCCl)CCCl)cc1,86.1% (inactive) and 95.5% (inactive)

# Same assay, conditions: 10 µM unless noted
row,SMILES,growth
1,C[C@]12CC[C@@H](OC(=O)N(CCCl)N=O)C[C@@H]1CC[C@@H]1[C@@H]2CC[C@]2(C)C(=O)CC[C@@H]12,72.8% (inactive)
2,CCCCn1c(=O)c(C(=O)NCc2ccccc2Cl)c(O)c2ccccc21,48.6% (inactive)
3,C=C1C(=O)OC2CC3(C)OC3C3OC3C3=CC(OC3=O)C12 (stereo not given),46.4% (inactive) and 36% (inactive)
4,COc1ccc(N)cc1OC,94.4% (inactive)
5,O=[N+]([O-])c1ccc(CI)cc1,8.86% (active)
6,CC(C)COC(=O)Cc1ccccc1,109% (inactive)
7,CC12CCC3C4CCC(=O)C=C4CCC3C1CC1CC(=O)OC12 (stereo not given),112% (inactive)
8,C[C@]12CC[C@H]3[C@@H](CC=C4c5nc(N)sc5CC[C@@]43C)[C@@H]1CC[C@@H]2O,98.4% (inactive)
9,COc1ccc(/C=C(/C)[N+](=O)[O-])cc1OC,-25.4% (active) and -17.4% (active)
10,C[C@]12C[C@H](c3ccoc3)OC(=O)[C@H]1CC[C@@]1(C)[C@@H]2[C@H]2C=C[C@]1(O)C(=O)O2,101% (inactive)
11,Nc1nc(=S)nc(N)[nH]1,101% (inactive)
12,COc1cc2c(c(OC)c1OC)-c1ccc(O)cc1[C@@H](NC(C)=O)CC2,4.26% (active) and 6.32% (active)
13,C=CC[PH+](c1ccccc1)c1ccccc1.C=CC[PH+](c1ccccc1)c1ccccc1.[Pt+2].[S-]c1nc2ccccc2[nH]1.[S-]c1nc2ccccc2[nH]1,70% (inactive)
14,N#CCCc1ccccc1,98.3% (inactive)
15,O=S(=O)(F)c1cccc(Cl)c1C[P+](c1ccccc1)(c1ccccc1)c1ccccc1,91.7% (inactive)
16,NC(N)=NC(N)=Nc1ccc(Cl)cc1,108% (inactive)
17,O=C(O)c1cc([N+](=O)[O-])cc([N+](=O)[O-])c1,109% (inactive)
18,C#Cc1cccc(Nc2nc(Cl)nc3cc(NC(=O)CF)ccc23)c1,35.4% (inactive)
19,CC[C@H](C)[C@H](NC(=O)[C@H]1CCCCN1C)C(=O)N(C)[C@H](C[C@@H](OC(C)=O)c1nc(C(=O)NC23C4C5C2C2C3C4C52C(=O)OC)cs1)C(C)C (stereo not given in full),9.18% (active)

row,SMILES,growth
1,CCCCCCCCCCCCCCCC[N+](C)(C)C,-37.7% (active) and 23.9% (inactive)
2,CC1(C)CN=C(NN=C(/C=C/c2ccc(C(F)(F)F)cc2)/C=C/c2ccc(C(F)(F)F)cc2)NC1,-72% (active)
3,O=C1C=C(N2CC2)c2ccccc2C1=O,79.6% (inactive)
4,CC(=O)Cc1ccc2c(c1)OCO2,113% (inactive)
5,C(=NC1CCCCC1)=NC1CCCCC1,108% (inactive)
6,Clc1ccc(COC(Cn2ccnc2)c2ccc(Cl)cc2Cl)c(Cl)c1 (stereo not given),41.9% (inactive) and 46.2% (inactive)
7,CN1C2CCC1[C@@H](COC(=O)c1ccccc1)[C@@H](O)C2 (stereo not given in full),111% (inactive)
8,C[N+]1(C)CCCC1c1cccnc1 (stereo not given),104% (inactive)
9,O=[N+]([O-])c1ccc(P(=O)(O)O)cc1,103% (inactive)
10,NC1CN2CCC1CC2 (stereo not given),99.3% (inactive)
11,COC[C@H]1OC(=O)c2coc3c2[C@@]1(C)C1=C(C3=O)[C@@H]2CCC(=O)[C@@]2(C)C[C@H]1OC(C)=O,53.8% (inactive)
12,O=[N+]([O-])c1ccc(OCc2ccc(S(=O)(=O)F)c(Cl)c2)c(Cl)c1,84.6% (inactive)
13,CC1(C)N=C(N)N=C(N)N1c1ccc(CCC(=O)Nc2ccc(S(=O)(=O)F)cc2)cc1,46.2% (inactive)
14,CC(=O)Nc1nc2c(s1)C1=CC[C@H]3[C@@H]4CC[C@H](OC(C)=O)[C@@]4(C)CC[C@@H]3[C@@]1(C)CC2,40.3% (inactive)
15,O=c1c2ccccc2nc(-c2ccccc2Cl)n1-c1nnc(C(F)(F)F)s1,21.1% (inactive)
16,CC/C(Cc1ccccc1)=C(\c1ccc(OCCN2CCCC2)cc1)c1ccc(OC(=O)NCc2ccccc2)cc1,-11.5% (active)
17,COc1cc2c(cc1OC)-c1c3c(cc4c1[C@@H](C2)N(C)CC4)OCO3,29% (inactive)
18,COC12CC3(C)C(C4=CC(=O)OC4)CCC3(O)C3CCC4=CC(=O)CCC4(CO1)C32 (stereo not given),101% (inactive)
19,O=Cc1cn(Cc2ccccc2)c2ccccc12,106% (inactive)

# Same assay, conditions: 75 µM
row,SMILES,growth
1,O=C(O)CCCc1ccc(N(CCCl)CCCl)cc1,46.3% (inactive)
